These results are taken from PubChem BioAssay (NCATS).

Experiment [1] concerns the target Tyrosine-protein kinase Yes (Homo sapiens) (UniProt P07947). Nature of the experiment: qHTS for small molecule inhibitors of Yes1 kinase: Primary Screen (AID 686947). Further: nearly all actives have a fitted effect of over 60% in size. Further: potency means the concentration at half of the fitted maximal effect. As to conditions: Yes1 kinase biochemical qHTS inhibition; series mostly up to 76.9 µM. The gist of the method:
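Yes1 (4 nM) preincubated 20 min with compound, then 60 min room-temperature reaction with 0.1 mM ATP and 0.3 mg/mL poly(E4Y) in pH 7.5 Tris, 10 mM MgCl2. ADP measured by ADP-Glo luminescence, normalised to enzyme/no-enzyme controls.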
On the technique in general: qHTS replaces the single test concentration by a dilution series.

The nature of experiment [2]: qHTS for small molecule inhibitors of Yes1 kinase: Counter Assay (AID 686950).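 Further: no kinase present so only ADP-Glo detection of a fixed ADP amount is tested; luminescence from ADP-Glo reporting ADP in a fixed ATP and ADP mixture.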 The note with it: series mostly up to 76.9 µM. The essentials: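 Enzyme-free ADP-Glo interference check: compounds were preincubated 20 min in buffer, then an ATP/ADP mix (0.08 mM ATP, 0.02 mM ADP final) was added for 60 min at room temperature before two-step ADP-Glo luminescence detection.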

The nature of experiment [3]: qHTS assay for small molecule activators of the p53 signaling pathway (AID 651743; active means well fitted activation curve with a large enough effect in the signal ratio, not every such curve was filed as active; the % refers to the signal ratio). The note with it: HCT-116 p53RE-bla, beta-lactamase FRET ratio, 16 h; active compounds read high. The gist of the method:
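Cell-based beta-lactamase reporter (p53 response elements, HCT-116 background). After a 5-hour preincubation, cells received compound for 16 hours at 37 C; substrate development ran 2 hours at room temperature.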

Experiment [4] can be described thus: qHTS assay for small molecule activators of the nuclear factor-kappa B (NF-kB) signaling pathway (AID 651749; active means well fitted activation curve with a large enough effect in the signal ratio; the % refers to the signal ratio). The note with it: NF-kB-bla ME-180 cells, beta-lactamase FRET ratio, 16 h; active compounds read high. The gist of the method:
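Screening used 2,000 ME-180 reporter cells per well exposed to pinned compound (23 nL) or DMSO; after 16 hr at 37C, beta-lactamase expression under NF-kB control was assessed through FRET.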

Experiment [5] is described as follows: qHTS assay for environmental chemicals that activate the Aryl hydrocarbon Receptor (AhR) signaling pathway (AID 651777). Further: nearly all actives have a fitted effect of over 15% in size. As to conditions: 1A2-DRE human hepatoma cells, luciferase, 24 h; active compounds read high. The essentials:
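Luminescence (One-Glo, 30 min, room temperature) reports AhR-driven luciferase in stably transfected human hepatoma cells bearing DRE and CYP1A2 promoter. Cells (1,200/well) were treated with compound for 24 hr at 37 C in qHTS format.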

Experiment [6] concerns the target Peroxisome proliferator-activated receptor alpha (Homo sapiens) (UniProt Q07869). Briefly: qHTS assay for small molecule agonists of the peroxisome proliferator-activated receptor alpha (PPARalpha) signaling pathway (AID 651778). As to conditions: PathHunter PPARalpha complementation, chemiluminescence, 6 h; active compounds read high. The essentials:
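Cells plated at 2,000/well and held overnight at 37 C, 5% CO2, then compound added by pin tool for 6 hr; after PathHunter detection reagent and 60 min at room temperature, chemiluminescence from enzyme complementation was read.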

Experiment [7] in a line: qHTS assay for small molecule agonists of the antioxidant response element (ARE) signaling pathway measured by Nrf2-dependant transcriptional activity (AID 720636; active means well fitted curve in the direction sought with a large enough effect in the repeat runs; an effect the other way counts as inactive or inconclusive). As to conditions: ARE-luc HepG2, Nrf2 luciferase reporter, 16 h; series mostly up to 92.4 µM. The gist of the method:
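Nrf2-dependent transcription read as ONE-Glo luciferase signal from ARE-luc HepG2 reporter cells after 16 hr compound treatment at 37 C, 5% CO2, in assay medium with 1% dialyzed FBS.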

A short description of experiment [8]: qHTS assay for small molecule agonists of the antioxidant response element (ARE) signaling pathway measured by Nrf2-dependant transcriptional activity - cell viability counter screen (AID 720653; active means well fitted curve in the direction sought with a large enough effect in the repeat runs; an effect the other way counts as inactive or inconclusive). As to conditions: ARE-bla HepG2 viability, CellTiter-Glo ATP luminescence, 16 h; active compounds read low. The gist of the method:
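ARE-bla HepG2 cells (2,000/well) rested 5 hrs at 37C/5% CO2, then exposed to compounds in DMSO for 16 hrs. Viability was read in the same wells as intracellular ATP by luminescence, 30 min at room temperature after reagent addition.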

Experiment [9] can be described thus: qHTS assay for cell viability of HEK293 cells (AID 743288). Further: nearly all actives have a fitted effect of over 50% in size. As to conditions: ATP luminescence (CellTiter-Glo), 18 h, active compounds read low. The gist of the method:
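Parental HEK293 cells, 2,000 per well, preincubated at least 5 h at 37 C, then exposed to compounds in DMSO for 18 h at 37 C. Viability by CellTiter-Glo ATP luminescence after 30 min at room temperature.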

Experiment [10] is described as follows: qHTS for Inhibitors of Ubiquitin-specific Protease USP2a Using CHOP2 as the Reporter: K633 Counterscreen (AID 652168). The note with it: No-enzyme DiUb K48 IQF substrate fluorescence interference, kinetic; series mostly up to 57.5 µM. The gist of the method:
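Cell-free interference counterscreen without USP2a: compounds pinned into enzyme-free buffer (20 mM Tris pH 8, 2 mM beta-mercaptoethanol, 0.05% Chaps), then DiUb K48-4IQF substrate added (100 nM stock); fluorescence read kinetically, Ex 525/Em 598.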

A short description of experiment [11]: qHTS for Inhibitors of Ubiquitin-specific Protease USP2a Using CHOP2 as the Reporter: Cytotox Assay (AID 652170). Further: potency means the concentration at half of the fitted maximal effect; nearly all actives have a fitted effect of over 70% in size. The note with it: HCT116 viability, CellTiter-Glo luminescence, 72 h. The essentials:
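HCT116 human colon cancer cells, 600 per well in DMEM with 10% FBS, exposed to compounds for 72 hr at 37 deg C. ATP measured by CellTiter-Glo luminescence, normalized to DMSO cells and no-cell background.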

Experiment [12] concerns the target Ubiquitin carboxyl-terminal hydrolase 2 (Homo sapiens) (UniProt O75604). Briefly: qHTS for Inhibitors of Ubiquitin-specific Protease USP2a Using CHOP2 as the Reporter: K484 Substrate (AID 652173).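 Further: cleavage of internally quenched K48 di-ubiquitin substrate measured as rising fluorescence over time; potency means the concentration at half of the fitted maximal effect; nearly all actives have a fitted effect of over 70% in size.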 The note with it: USP2 cleavage of DiUb K48 IQF substrate, fluorescence. The gist of the method: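 USP2 (dispensed at 5 nM) was pinned with compounds, then DiUb K48 internally quenched fluorescent substrate (dispensed at 100 nM) was added. The buffer was 20 mM Tris pH 8, 2 mM beta-mercaptoethanol and 0.05% CHAPS. Cleavage was read kinetically as rising fluorescence, Ex 525/Em 598.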

Experiment [13] in a line: qHTS Assay for Identifying Gametocytocidal Compounds (AID 743244). Further: potency means the concentration at half of the fitted maximal effect. As to conditions: P. falciparum 3D7 stage III-V gametocytes, alamarBlue, 72 h; max response: active compounds read low. The gist of the method: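 Late gametocytes (III–V), P. falciparum 3D7; 72 h drug, then 24 h alamarBlue; resazurin reduction read by fluorescence.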

A number with no mark means an inactive call. Results filed as inconclusive are left out. Where a call stands in place of a potency, no number is given. Activity calls are given as the source filed them. Unless noted, the call rests on the fitted dose curve; in most records, active means well fitted curve in the direction sought with a large enough effect; inconclusive means small, poorly fitted or top-dose-only effect, or another doubt; inactive means no such curve, though single readings can be large; an effect the other way counts as inactive or inconclusive.

Chain of Tyrosine-protein kinase Yes (Homo sapiens) (P07947 whole entry, looked up): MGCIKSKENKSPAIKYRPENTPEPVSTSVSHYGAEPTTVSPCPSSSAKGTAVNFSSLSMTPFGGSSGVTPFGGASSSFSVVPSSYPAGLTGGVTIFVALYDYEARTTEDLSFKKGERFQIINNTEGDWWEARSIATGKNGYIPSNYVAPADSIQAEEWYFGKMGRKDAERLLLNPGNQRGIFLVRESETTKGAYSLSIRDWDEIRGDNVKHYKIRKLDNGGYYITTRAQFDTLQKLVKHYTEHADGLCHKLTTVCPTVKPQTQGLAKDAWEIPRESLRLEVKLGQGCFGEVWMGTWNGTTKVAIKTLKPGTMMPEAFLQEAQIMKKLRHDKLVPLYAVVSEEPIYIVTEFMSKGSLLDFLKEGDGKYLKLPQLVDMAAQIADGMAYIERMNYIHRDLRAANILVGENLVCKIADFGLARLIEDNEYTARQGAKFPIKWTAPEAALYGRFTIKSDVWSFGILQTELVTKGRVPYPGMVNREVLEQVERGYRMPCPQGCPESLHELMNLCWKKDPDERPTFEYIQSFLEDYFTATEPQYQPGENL
Chain of Ubiquitin carboxyl-terminal hydrolase 2 (Homo sapiens) (O75604 whole entry, looked up): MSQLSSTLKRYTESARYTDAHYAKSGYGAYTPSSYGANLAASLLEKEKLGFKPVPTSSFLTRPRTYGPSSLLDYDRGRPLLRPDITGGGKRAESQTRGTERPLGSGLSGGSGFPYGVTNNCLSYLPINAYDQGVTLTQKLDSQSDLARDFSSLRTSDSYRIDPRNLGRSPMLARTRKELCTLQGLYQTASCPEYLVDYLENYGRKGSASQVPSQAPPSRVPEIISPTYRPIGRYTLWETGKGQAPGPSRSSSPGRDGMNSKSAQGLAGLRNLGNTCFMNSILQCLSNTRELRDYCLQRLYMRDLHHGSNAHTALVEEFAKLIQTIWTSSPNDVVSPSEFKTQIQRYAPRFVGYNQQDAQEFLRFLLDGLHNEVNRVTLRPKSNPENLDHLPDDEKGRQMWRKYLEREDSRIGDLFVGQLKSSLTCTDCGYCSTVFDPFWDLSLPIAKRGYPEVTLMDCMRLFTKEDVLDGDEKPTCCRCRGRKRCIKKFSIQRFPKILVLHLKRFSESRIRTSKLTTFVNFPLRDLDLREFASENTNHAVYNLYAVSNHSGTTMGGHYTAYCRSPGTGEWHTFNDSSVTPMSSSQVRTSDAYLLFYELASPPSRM
Chain of Peroxisome proliferator-activated receptor alpha (Homo sapiens) (Q07869 whole entry, looked up): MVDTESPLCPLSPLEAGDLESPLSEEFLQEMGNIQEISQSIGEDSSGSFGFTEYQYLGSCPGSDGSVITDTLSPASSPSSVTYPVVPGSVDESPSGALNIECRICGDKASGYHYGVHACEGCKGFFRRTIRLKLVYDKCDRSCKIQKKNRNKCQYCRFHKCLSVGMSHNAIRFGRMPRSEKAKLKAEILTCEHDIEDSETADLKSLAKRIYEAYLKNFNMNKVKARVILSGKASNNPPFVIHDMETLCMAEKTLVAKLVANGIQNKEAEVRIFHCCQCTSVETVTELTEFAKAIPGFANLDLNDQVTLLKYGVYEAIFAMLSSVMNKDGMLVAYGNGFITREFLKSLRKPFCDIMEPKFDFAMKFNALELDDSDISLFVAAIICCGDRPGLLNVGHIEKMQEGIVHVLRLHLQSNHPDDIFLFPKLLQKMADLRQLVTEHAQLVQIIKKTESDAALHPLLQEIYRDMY

For the compound `CN1CC[C@@H](c2c(O)cc(O)c3c(=O)cc(-c4ccccc4Cl)oc23)[C@@H](O)C1`, the Potency in experiment [1] was 34.5 µM (active). In [2], the outcome was inactive.

As to `Cc1cn(-c2cc(NC(=O)c3ccc(C)c(Nc4nccc(-c5cccnc5)n4)c3)cc(C(F)(F)F)c2)cn1`, in [1], the Potency result was “inactive”. For the same compound, the result in experiment [2] was inactive.

Turning to `NC(=O)c1c(OCc2c(F)cc(Br)cc2F)nsc1NC(=O)NCCCCN1CCCC1`, in experiment [1], the Potency is 0.0019 µM (active). In experiment [2], the outcome was inactive.

For the compound `Nc1nc(-c2nn(Cc3ccccc3F)c3ncccc23)nc(N)c1N1CCOCC1`, in experiment [1], the Potency entry is “inactive”. Further, in experiment [2], the outcome was inactive.

As to `Cc1cnc(Nc2ccc(F)cc2Cl)nc1-c1c[nH]c(C(=O)N[C@H](CO)c2cccc(Cl)c2)c1`, the Potency result in [1] is “inactive”. Also, the compound was classed as inactive in experiment [2].

In the case of `CC1(C)CCC(c2ccc(Cl)cc2)=C(CN2CCN(c3ccc(C(=O)NS(=O)(=O)c4ccc(N[C@H](CCN5CCOCC5)CSc5ccccc5)c(S(=O)(=O)C(F)(F)F)c4)cc3)CC2)C1`, the Potency in experiment [1] is 30.7 µM (active). In [2], the result was inactive.

Consider `CCCCN1CCC(CNC(=O)c2c3n(c4ccccc24)CCCO3)CC1`, for which the Potency entry in experiment [1] is “inactive”. For the same compound, in experiment [2], the compound was called inactive.

In the case of `CN1CCN(c2cc(C(=O)Nc3ccc4c(c3)-c3c(c(C(N)=O)nn3-c3ccc(F)cc3)CC4)c(Cl)cn2)CC1`, the Potency result in experiment [1] is “inactive”. In [2], the outcome was inactive.

As for `N#CCNC(=O)c1ccc(-c2ccnc(Nc3ccc(N4CCOCC4)cc3)n2)cc1`, in experiment [1], the Potency is 0.972 µM (active). Besides, the outcome in experiment [2] was inactive.

Consider `CC(C)(C)c1cc(C(C)(C)C)c(NC(=O)c2c[nH]c3ccccc3c2=O)cc1O`, for which the Potency entry in [1] is “inactive”. Further, in experiment [2], the compound was classed as inactive.

As to `CCC(=C(c1ccccc1)c1ccc(OCCN(C)C)cc1)c1ccccc1`, the Potency result in [1] was “inactive”. The result in experiment [2] was inactive.

For the compound `Cn1cncc1[C@@](N)(c1ccc(Cl)cc1)c1ccc2c(c1)c(-c1cccc(Cl)c1)cc(=O)n2C`, in experiment [1], the Potency entry was “inactive”. Moreover, the call in [2] was inactive.

For `CCOc1cc2ncc(C#N)c(Nc3ccc(F)c(Cl)c3)c2cc1NC(=O)C=CCN(C)C`, the Potency in [1] is 0.0434 µM (active). Besides, the compound was called inactive in experiment [2].

Consider `CCCCc1nc2cc(C=CC(=O)NO)ccc2n1CCN(CC)CC`, for which the Potency entry in experiment [1] was “inactive”. In experiment [2], the result was inactive.

On to `COc1ccc(C=Cc2cc(OC)c(OC)c(OC)c2)cc1O`, for which, in [1], the Potency entry was “inactive”. Also, the call in [2] was inactive.

Regarding `COCCn1c2c([n+](Cc3cnccn3)c1C)C(=O)c1ccccc1C2=O`, the Potency entry in [1] is “inactive”. In [2], the compound was classed as inactive.

Take `O=C(O)CCCc1c[nH]c2ccccc12`: the figures for the activation in experiment [3], in experiment [4] and in experiment [5] were -6.63%, -1.42% and 1.2%, respectively. The max response was -0.171% in experiment [6], 0.64% in experiment [8] and -3.33% in [9]. In addition, in [7], the call was inactive.

For the compound `CC(C)C[C@H](NC(=O)CNC(=O)c1cc(Cl)ccc1Cl)B(O)O`, the Potency entry in experiment [1] is “inactive”. Besides, the compound was called inactive in experiment [2].

With `Cc1ccc(S(=O)(=O)Nc2cc(Cl)ccc2C(=O)Nc2nc(-c3ccccc3)cs2)cc1`, the compound was called inactive in experiment [10] and in [2]. Besides, the results for the Potency in [11] and in experiment [12] were 5.26 µM (active) and 1.22 µM (active), respectively.

On to `CCCCCN(CCC12CC3CC(CC(C3)C1)C2)C(=O)NCCCc1ccncc1`, for which the Potency entry in [1] is “inactive”. Moreover, the call in experiment [2] was inactive.

Take `CC(C)(C)c1cc(NC(=O)Nc2ccc(-c3cn4c(n3)sc3cc(OCCN5CCOCC5)ccc34)cc2)no1`: in experiment [1], the Potency entry is “inactive”. Moreover, the result in experiment [2] was inactive.

Take `Cn1c(=O)n(-c2ccc(C(C)(C)C#N)cc2)c2c3cc(-c4cnc5ccccc5c4)ccc3ncc21`: in experiment [1], the Potency result is “inactive”. Moreover, in experiment [2], the compound was called inactive.

Turning to `CC(C)CC(=O)Nc1n[nH]c2c1CN(C(=O)C1CCN(C)CC1)C2(C)C`, the Potency in experiment [1] is 12.2 µM (active). Further, the result in experiment [2] was inactive.

`COc1cc2ncnc(Nc3ccc(F)c(Cl)c3)c2cc1NC(=O)C=CCN1CCCCC1`: the Potency in experiment [1] was 0.194 µM (active). Further, the compound was called inactive in experiment [2].

Consider `CCN(CC)CCCCNc1ncc2cc(-c3cc(OC)cc(OC)c3)c(NC(=O)NC(C)(C)C)nc2n1`, for which the Potency in [1] is 9.72 µM (active). For the same compound, the result in experiment [2] was inactive.

As for `Nc1ccc(C(=O)c2cc3c(ccc4ccccc43)[nH]2)cc1`, the Potency in experiment [1] is 30.7 µM (active). Besides, the result in experiment [2] was inactive.

Regarding `CC(=O)OCCN1C(=O)c2c(C)nc3ccc(S(=O)(=O)N4CCOCC4)cc3c2C1=O`, the Potency entry in [1] was “inactive”. The outcome in experiment [2] was inactive.

Turning to `C=CCn1c(=O)c2cnc(Nc3ccc(N4CCN(C)CC4)cc3)nc2n1-c1cccc(C(C)(C)O)n1`, the Potency in experiment [1] was 0.0434 µM (active). In experiment [2], the outcome was inactive.

Turning to `CC(C)[C@H](C(=O)Nc1ccc(C(=O)NO)cc1)c1ccccc1`, in experiment [1], the Potency result is “inactive”. The compound was called inactive in experiment [2].

Consider `C[C@@H]1CN(CC(=O)Nc2ccc3c(c2)Cc2cccc(-c4cc(=O)cc(N5CCOCC5)o4)c2S3)C[C@H](C)O1`, for which, in experiment [1], the Potency entry is “inactive”. Also, in experiment [2], the call was inactive.

For the compound `O=c1[nH]nc(Sc2ncc([N+](=O)[O-])s2)n1-c1ccc2c(c1)OCCO2`, the Potency result in experiment [1] is “inactive”. Further, in experiment [2], the call was inactive.

Take `CC1(O)CC(c2nc(-c3ccc4ccc(-c5ccccc5)nc4c3)c3c(N)nccn23)C1` (stereo not drawn): the Potency in [1] is 1.73 µM (active). Besides, in experiment [2], the compound was classed as inactive.

For `CC(=O)SC[C@@H](C)C(=O)N1CCC[C@H]1C(=O)N[C@@H](Cc1ccccc1)C(=O)O`, the Potency entry in experiment [1] was “inactive”. For the same compound, in experiment [2], the call was inactive.

As for `CCN1CCN(CC(=O)Nc2ccc(-c3cccc4c(=O)cc(N5CCOCC5)oc34)c3sc4ccccc4c23)CC1`, the Potency entry in experiment [1] is “inactive”. Further, in experiment [2], the call was inactive. Also, in experiment [13], the Potency was 29.6 µM (active).

Take `O=C(c1ccc(Nc2nccc(-c3cc4ccccc4s3)n2)cc1)N1CCC(N2CCCC2)CC1`: the Potency in experiment [1] was 0.0688 µM (active). Besides, the call in experiment [2] was inactive.
